SMILES strings stand for the structures. Several values for one entry are separate records, joined by “and”; a condition that tells them apart may be missing. Identical values can stand only once. Inconclusive results are not listed. A structure can be active in one record and inactive in another. Activity calls are given as the source filed them. Calls follow the shape of the dose curve; as a rule, active = well fitted curve in the direction sought with a large enough effect in the repeat runs; inconclusive = weak or mixed curves; inactive = no such curve, though single readings can be large; an effect the other way counts as inactive or inconclusive.

Assay [1] in a line: qHTS RealTime-Glo MT Cell Viability Assay in HEK293 cells - 0 hour (AID 1224880). Also: top concentration of the series differs between compounds; nearly all actives have a fitted effect of over 45% in size. An outline of the steps: (§1)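 Kinetic, non-lysing viability readout. Seed HEK293 (600/well) with reagent, incubate 5 h at 37 C/5% CO2, pin 23 nL compound in DMSO, incubate at 37 C, read luminescence at 0, 8, 16, 24, 32, 40 h.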
(In general: Quantitative high-throughput screening tests each substance at several concentrations.)

Assay [2] in a line: A CellTox Green Cytotoxicity Assay to monitor cytotoxicity in HEK293 cells - 32 hour (AID 1224881). Also: nearly all actives have a fitted effect of over 40% in size. Also: potency is read from the fitted curve at half-maximal effect. Put shortly: (§2)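 Real-time, in one plate: 600 HEK293 cells/well with dead-cell DNA dye, pinned compound after 5 h, 37 C incubation over 40 h; viable cells give no appreciable fluorescence.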
Assay [3] in a line: A CellTox Green Cytotoxicity Assay to monitor cytotoxicity in HepG2 cells - 0 hour (AID 1224882). Also: nearly all actives have a fitted effect of over 35% in size. An outline of the steps: (§3)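 Cytotoxicity was tracked as dead-cell DNA fluorescence in HepG2 cells treated with test compounds at 37 C; each time-point value comes from one kinetic series spanning 0, 8, 16, 24, 32 and 40 h.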
Assay [4] can be described thus: A CellTox Green Cytotoxicity Assay to monitor cytotoxicity in HepG2 cells - 32 hour (AID 1224883). Also: nearly all actives have a fitted effect of over 50% in size. Put shortly:
as §3

A short description of assay [5]: A CellTox Green Cytotoxicity Assay to monitor cytotoxicity in HEK293 cells - 8 hour (AID 1224884). Also: nearly all actives have a fitted effect of over 35% in size. Put shortly: as §2
Assay [6] in a line: qHTS RealTime-Glo MT Cell Viability Assay in HepG2 cells - 16 hour (AID 1224885). Also: nearly all actives have a fitted effect of over 50% in size. Put shortly: (§4)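 Cells + NanoLuc/prosubstrate dispensed (600 cells/well) → 5 h at 37 C/5% CO2 → compounds in DMSO transferred → 40 h incubation at 37 C, luminescence read at 0, 8, 16, 24, 32, 40 h.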
Assay [7] can be described thus: qHTS RealTime-Glo MT Cell Viability Assay in HEK293 cells - 24 hour (AID 1224886). Also: nearly all actives have a fitted effect of over 50% in size. Also: potency is read from the fitted curve at half-maximal effect. An outline of the steps:
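Tox21 10K qHTS, HEK293, 600 cells/well, RealTime-Glo reagent co-dispensed with cells; 5 h preincubation, compound by pintool, 37 C, luminescence at 0–40 h.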

A short description of assay [8]: qHTS RealTime-Glo MT Cell Viability Assay in HEK293 cells - 8 hour (AID 1224887). Also: top concentration of the series differs between compounds; nearly all actives have a fitted effect of over 50% in size. Put shortly: as §1
A short description of assay [9]: A CellTox Green Cytotoxicity Assay to monitor cytotoxicity in HEK293 cells - 16 hour (AID 1224888). Also: nearly all actives have a fitted effect of over 35% in size. Put shortly: as §2
Assay [10] is described as follows: qHTS RealTime-Glo MT Cell Viability Assay in HepG2 cells - 0 hour (AID 1224889). Also: nearly all actives have a fitted effect of over 50% in size. Put shortly:
as §4

Assay [11] is described as follows: A CellTox Green Cytotoxicity Assay to monitor cytotoxicity in HepG2 cells - 8 hour (AID 1224890). Also: nearly all actives have a fitted effect of over 45% in size. Put shortly:
as §3

Assay [12] can be described thus: qHTS assay to identify small molecule antagonists of the estrogen receptor alpha (ER-alpha) signaling pathway using the BG1 cell line in the presence of 0.1 nM 17-beta-estradiol - cell viability counter screen (AID 1259241). Also: nearly all actives have a fitted effect of over 40% in size. Put shortly: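 VM7Luc4E2 cells (endogenous full-length ER-alpha, 4xERE-luciferase), cultured 5 days in charcoal-stripped serum, exposed to compounds with 0.1 nM 17beta-estradiol (final) for 22 hr at 37C. Viability read in same wells as live-cell protease fluorescence after 30 min.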

A short description of assay [13]: qHTS assay to identify small molecule antagonists of the androgen receptor (AR) signaling pathway using the MDA cell line in the presence of 0.5 nM R1881 - cell viability counter screen (AID 1259242). Also: nearly all actives have a fitted effect of over 45% in size. An outline of the steps:
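Cells seeded at 3,000/well and allowed 5 hr at 37C, 0% CO2 before compound transfer and R1881 (0.5 nM final) addition; 16 hr later, live-cell protease fluorescence indicated cytotoxicity.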

A short description of assay [14]: qHTS assay to identify small molecule HDAC inhibitors (AID 1259364).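 Also: wild-type HCT-116 cells with endogenous class I/II HDAC activity; top concentration of the series differs between compounds; nearly all actives have a fitted effect of over 45% in size.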 An outline of the steps: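 HCT-116 wt cells, 1,500/well, overnight attach. Compounds (DMSO) 2 h, 37 °C. HDAC-Glo I/II, 30 min RT. Luminescence.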
Assay [15] is described as follows: qHTS assay to identify small molecule HDAC inhibitors - cell viability counter screen (AID 1259365). Put shortly:
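Wild-type HCT-116 cells, 1,500/well, cultured overnight, then compound-treated 2 h at 37 C. Viability measured as ATP luminescence with CellTiter-Glo after 30 min at room temperature.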

A short description of assay [16]: qHTS assay to identify small molecule agonists of the sonic hedgehog signaling (Shh) pathway - cell viability counter screen (AID 1259366). Also: nearly all actives have a fitted effect of over 50% in size. Also: potency is read from the fitted curve at half-maximal effect. Put shortly:
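NIH/3T3-derived Gli1-Luc reporter cells, 2,000 per well, received compound after 4 h and were treated about 23 h at 37C. Viability measured in the same wells by CellTiter-Fluor fluorescence after 1 h.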

The nature of assay [17]: qHTS assay to identify small molecule antagonists of the sonic hedgehog signaling (Shh) pathway - cell viability counter screen (AID 1259367). Also: nearly all actives have a fitted effect of over 55% in size. Also: potency is read from the fitted curve at half-maximal effect. Put shortly:
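Fluorescence read-out (CellTiter-Fluor, 1 hr at 37C) taken after 23 hr compound treatment of 3T3 Gli1-Luc cells stimulated with conditioned medium. Cells were seeded at 2,000 per well and pre-incubated 4 hr.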

The target in assay [18] is Androgen receptor (Homo sapiens) (UniProt P10275). Put plainly: qHTS assay to identify small molecule antagonists of the androgen receptor (AR) signaling pathway using the MDA cell line in the presence of 0.5 nM R1881 (AID 1259243). Also: nearly all actives have a fitted effect of over 50% in size. An outline of the steps:
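Luminescence from an AR/GR-responsive MMTV-luciferase construct in MDA-kb2 breast carcinoma cells, read 30 min after ONE-Glo, following 16 hr co-treatment with compounds and 0.5 nM R1881.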

The target in assay [19] is Estrogen receptor (Homo sapiens) (UniProt P03372). Put plainly: qHTS assay to identify small molecule antagonists of the estrogen receptor alpha (ER-alpha) signaling pathway using the BG1 cell line in the presence of 0.1 nM 17-beta-estradiol (AID 1259244). Also: nearly all actives have a fitted effect of over 50% in size. Put shortly: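 Luciferase signal from VM7Luc4E2 ERE-reporter cells, co-dosed with test compound and 0.1 nM final 17beta-estradiol for 22 h, read with ONE-Glo.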
Estrogen receptor (Homo sapiens), sequence (P03372 whole entry, looked up): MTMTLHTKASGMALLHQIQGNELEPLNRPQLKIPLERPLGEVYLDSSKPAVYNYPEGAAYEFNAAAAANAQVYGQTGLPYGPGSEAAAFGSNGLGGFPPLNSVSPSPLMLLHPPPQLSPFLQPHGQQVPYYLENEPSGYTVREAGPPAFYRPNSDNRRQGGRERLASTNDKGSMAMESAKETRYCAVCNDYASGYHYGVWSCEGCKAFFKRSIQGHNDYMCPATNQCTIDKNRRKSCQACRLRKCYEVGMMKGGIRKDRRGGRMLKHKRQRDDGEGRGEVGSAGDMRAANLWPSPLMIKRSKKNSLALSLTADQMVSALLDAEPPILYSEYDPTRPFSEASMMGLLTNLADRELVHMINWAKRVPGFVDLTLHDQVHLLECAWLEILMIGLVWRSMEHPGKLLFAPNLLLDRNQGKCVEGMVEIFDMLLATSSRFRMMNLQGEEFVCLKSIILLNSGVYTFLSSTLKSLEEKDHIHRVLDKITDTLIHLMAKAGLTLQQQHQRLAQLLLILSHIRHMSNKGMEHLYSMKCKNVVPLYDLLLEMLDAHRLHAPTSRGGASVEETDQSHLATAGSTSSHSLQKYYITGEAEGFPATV

Androgen receptor (Homo sapiens), sequence (P10275 whole entry, looked up): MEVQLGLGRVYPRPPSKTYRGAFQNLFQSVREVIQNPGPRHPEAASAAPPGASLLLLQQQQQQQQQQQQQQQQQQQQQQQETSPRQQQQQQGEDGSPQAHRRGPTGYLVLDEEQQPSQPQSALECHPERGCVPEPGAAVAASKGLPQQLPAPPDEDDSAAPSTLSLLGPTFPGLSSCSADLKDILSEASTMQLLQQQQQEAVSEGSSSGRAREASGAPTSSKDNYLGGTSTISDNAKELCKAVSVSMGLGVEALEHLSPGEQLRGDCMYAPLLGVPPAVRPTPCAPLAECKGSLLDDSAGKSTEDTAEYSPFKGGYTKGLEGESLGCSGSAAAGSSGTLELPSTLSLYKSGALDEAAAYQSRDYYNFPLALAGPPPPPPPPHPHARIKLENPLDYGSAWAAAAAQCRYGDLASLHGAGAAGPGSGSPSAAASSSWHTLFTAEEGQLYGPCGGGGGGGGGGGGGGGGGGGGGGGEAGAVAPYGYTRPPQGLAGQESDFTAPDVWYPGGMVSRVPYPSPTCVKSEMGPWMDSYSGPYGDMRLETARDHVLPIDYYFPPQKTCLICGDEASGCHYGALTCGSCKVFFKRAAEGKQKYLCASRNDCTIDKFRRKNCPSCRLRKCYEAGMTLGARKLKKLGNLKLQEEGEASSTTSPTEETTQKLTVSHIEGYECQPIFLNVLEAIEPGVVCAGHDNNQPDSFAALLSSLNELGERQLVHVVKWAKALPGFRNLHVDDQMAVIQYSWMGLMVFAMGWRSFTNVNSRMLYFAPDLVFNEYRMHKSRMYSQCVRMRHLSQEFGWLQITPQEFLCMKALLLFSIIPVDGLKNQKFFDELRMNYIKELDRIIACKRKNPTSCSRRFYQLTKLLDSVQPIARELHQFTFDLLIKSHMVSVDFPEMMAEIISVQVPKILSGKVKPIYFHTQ

On to `CCN(CC)N=O`, for which the Potency result in [1], in [2], in assay [3], in assay [4], in [5] and in assay [6] was “inactive” throughout. Further, the Potency result in assay [7], in assay [8], in assay [9], in assay [10], in assay [11] and in assay [12] was “inactive” in each case. Further, the Potency result in assay [13], in [14], in assay [16] and in assay [17] was “inactive” in each case. For the same molecule, in assay [15], the result was inactive.
For `O=C(CCl)c1ccccc1`, the Potency result in [1], in assay [3], in assay [4], in [5], in assay [6] and in assay [8] was “inactive” each time. Besides, the Potency entry in [9], in assay [10], in assay [11], in assay [12], in [13] and in assay [14] was “inactive” throughout. In addition, the Potency entry in assay [16] and in [17] was “inactive” in each case. The Potency result in assay [2] is “inactive and 54.9 µM (active)”; in assay [7], “inactive and 49 µM (active)”. The molecule was classed as inactive in assay [15].
For `C=CCN(CC=C)C(=O)C(Cl)Cl`, the Potency result in assay [1], in assay [2], in assay [3], in [4], in [5] and in assay [6] was “inactive” throughout. Besides, the Potency entry in assay [7], in [8], in assay [9], in assay [10], in assay [11] and in assay [12] was “inactive” each time. In addition, the Potency result in assay [13], in assay [16] and in assay [17] was “inactive” each time. Moreover, the call in assay [15] was inactive.
As to `O=C(O)C(F)(F)C(F)(F)C(F)(F)C(F)(F)C(F)(F)C(F)(F)C(F)(F)F`, the Potency result in [1], in assay [2], in assay [3], in assay [4], in [5] and in assay [6] was “inactive” throughout. For the same molecule, the Potency result in [7], in assay [8], in assay [9], in [10], in [11] and in assay [12] was “inactive” in each case. The Potency entry in assay [13], in assay [14], in assay [16] and in [17] was “inactive” throughout. In addition, in [15], the call was inactive.
Take `c1cc(OCC2CO2)ccc1Cc1ccc(OCC2CO2)cc1` (stereo unspecified): the Potency result in [1], in assay [2], in [3], in assay [5], in [6] and in assay [7] was “inactive” each time. In addition, the Potency entry in assay [8], in assay [9], in assay [10], in assay [11], in assay [12] and in [13] was “inactive” in each case. Further, the Potency result in assay [18] and in assay [19] was “inactive” each time. The result in assay [15] was inactive. The Potency in [16] is 27.3 µM (active); in [17], 61.1 µM (active).
In the case of `O=C(NC(=O)c1c(F)cccc1F)Nc1ccc(Cl)cc1`, the Potency result in assay [1], in assay [2], in assay [3], in assay [4], in [5] and in [6] was “inactive” throughout. Further, the Potency result in [8], in [9], in [10], in assay [11], in assay [12] and in [13] was “inactive” in each case. The Potency result in [19], in [14], in [16] and in assay [17] was “inactive” each time. Moreover, in assay [15], the call was inactive.

The values are drawn from PubChem BioAssay (Tox21).
